Screens from PubChem.
mHTT-CaM PPI inh – inhibitors of human mutant huntingtin-calmodulin interaction | AlphaScreen His-mHTT/GST-CaM binding, luminescence | inhibition, % at 15 µM | hit rate 3.6% among 190,000;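 note: 0% = both proteins with DMSO and 100% = one protein alone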
Pf apPOL inh – Pf-apPOL DNA polymerase inhibition | Recombinant Pf-apPOL, molecular beacon fluorescence, 1.5 h | inhibition, % at 10 µM | hit rate 0.25% among 210,000 | AID 1794808
* marks the source's active call; other numbers are inactive results. Shown are actives, neighbours in structure and some others; about 3.5% of the full set was active somewhere. Cut-off read from the data, not from the text of the source: active = inhibition above about 50%; inactive = the rest.

Results for Cc1ccnc(N2CCCC(C(=O)N3CC=C(c4ccccc4)CC3)C2)n1 (stereo unspecified) ?
mHTT-CaM PPI inh: 68*; Pf apPOL inh: -5

Results for CCCCN(C)C(=O)c1ccc2ncnc(N3CCCC3)c2c1 ?
mHTT-CaM PPI inh: -5; Pf apPOL inh: 2

Results for COc1ccc(C2/C=C\CN(C(=O)Oc3ccc(C(F)(F)F)cc3)CC(=O)N2Cc2ccc(F)cc2)cc1 (stereo unspecified) ?
mHTT-CaM PPI inh: 79*; Pf apPOL inh: -1

Results for CCc1ccc(S(=O)(=O)N=C2C=CC(=O)c3ccccc32)cc1 ?
mHTT-CaM PPI inh: 93*; Pf apPOL inh: -2

How did CC(C)c1ccc(N=Cc2c[nH]c3ccccc23)cc1 do in these assays?
mHTT-CaM PPI inh: 2; Pf apPOL inh: -1

Results for Cc1noc(-c2nn(C)c3c2CN(C(=O)Cc2cccc(C(F)(F)F)c2)CC3)n1 ?
mHTT-CaM PPI inh: -11; Pf apPOL inh: -11

What do the screens show for `CC(=O)NC(/C=C/c1ccccc1)c1cc([N+](=O)[O-])c2cccnc2c1O` (stereo unspecified)?
mHTT-CaM PPI inh: 100*; Pf apPOL inh: 8

What do the screens show for `N=C1S/C(=C\c2ccccc2)C(=O)N1c1ccc(F)cc1`?
mHTT-CaM PPI inh: 0; Pf apPOL inh: 2

What do the screens show for `Cc1ccc2[nH]c3c(c2c1)CCCC3NCCCO` (stereo unspecified)?
mHTT-CaM PPI inh: 14; Pf apPOL inh: -1

Results for CC1(C)CC(=O)C2=C(C1)c1c(ccc3ncccc13)NC2c1cccc([N+](=O)[O-])c1 (stereo unspecified) ?
mHTT-CaM PPI inh: 36; Pf apPOL inh: -3

What do the screens show for `COCCNc1nc2c(c(=O)n(Cc3ccc(Cl)c(Cl)c3)c(=O)n2C)n1C`?
mHTT-CaM PPI inh: 5; Pf apPOL inh: -1

Results for COc1ccc(C(F)(F)F)cc1NC(=O)C1CCCN(c2ccc(-c3ccco3)nn2)C1 (stereo unspecified) ?
mHTT-CaM PPI inh: 77*; Pf apPOL inh: -4

Results for Cc1ccc2c(c1)N/C(=C(/C=C(\Cl)[N+](=O)[O-])[N+](=O)[O-])O2 ?
mHTT-CaM PPI inh: 45; Pf apPOL inh: -4

Results for COc1ccc(CN=c2oc3c(C)ncc(CO)c3cc2C(=O)Nc2ccc(F)cc2F)cc1 ?
mHTT-CaM PPI inh: 5; Pf apPOL inh: -1

How did CN(C)c1ccc(/C=C2\C(=O)Nc3ccc(Br)cc32)cc1 do in these assays?
mHTT-CaM PPI inh: 99*; Pf apPOL inh: -34

Results for CCCN(CCC)CCCNC(=O)C1CCCN(c2ncc(-c3ccccc3)cn2)C1 (stereo unspecified) ?
mHTT-CaM PPI inh: -5; Pf apPOL inh: -5

Results for O=C(Nc1cc(F)cc(F)c1)C1CCN(c2ncc(-c3ccccc3)cn2)CC1 ?
mHTT-CaM PPI inh: -9; Pf apPOL inh: -2

How did Cc1ccccc1C(=O)Nc1cccc(N=Cc2cc([N+](=O)[O-])cc([N+](=O)[O-])c2O)c1 do in these assays?
mHTT-CaM PPI inh: 48; Pf apPOL inh: -1

Results for COc1ccc(S(=O)(=O)Nc2cc(Cl)ccc2Cl)cc1 ?
mHTT-CaM PPI inh: -8; Pf apPOL inh: 8

How did O=C1C(=O)N(CN2CCCCCC2)c2ccccc21 do in these assays?
mHTT-CaM PPI inh: 77*; Pf apPOL inh: -4

What do the screens show for `Fc1ccc2c(c1)Sc1ccccc1N2`?
mHTT-CaM PPI inh: 74*; Pf apPOL inh: -10

How did O=C1C(Nc2ccccc2)=CC(c2ccccc2[N+](=O)[O-])N1c1ccccc1 (stereo unspecified) do in these assays?
mHTT-CaM PPI inh: 66*; Pf apPOL inh: 1

What do the screens show for `N=c1sc2ccccc2n1-c1ccccc1`?
Pf apPOL inh: -13

How did O=C1c2ccccc2-c2onc3c(N4CCOCC4)cc(Nc4cccc(F)c4)c1c23 do in these assays?
mHTT-CaM PPI inh: -6; Pf apPOL inh: -1

What do the screens show for `CC1C/C(=C\c2cccn2C)C(=O)/C(=C/c2cccn2C)C1` (stereo unspecified)?
mHTT-CaM PPI inh: 99*; Pf apPOL inh: -1

What do the screens show for `Cc1ccc(NC(=O)C2CCCN(S(=O)(=O)c3cccs3)C2)cn1` (stereo unspecified)?
mHTT-CaM PPI inh: -3; Pf apPOL inh: -1

Results for COc1cc(CN2CCN(c3cccc(C)c3C)CC2)cc(OC)c1OC ?
mHTT-CaM PPI inh: -5; Pf apPOL inh: 0

Results for NS(=O)(=O)c1ccc(Nc2nc(-c3cccnc3)cs2)cc1 ?
mHTT-CaM PPI inh: 21; Pf apPOL inh: -3

What do the screens show for `Clc1ccccc1CSc1nc(NCc2ccco2)c2ccccc2n1`?
mHTT-CaM PPI inh: 19; Pf apPOL inh: -4

What do the screens show for `Cc1ccc2ncn(C3CCN(S(=O)(=O)c4ccc(F)c(F)c4)CC3)c(=O)c2c1`?
mHTT-CaM PPI inh: -2; Pf apPOL inh: 1

What do the screens show for `NNc1nc(Nc2ccccc2)nc(N2CCCCC2)n1`?
mHTT-CaM PPI inh: 99*; Pf apPOL inh: -4

What do the screens show for `COc1ccc(C(NC(=O)C(C)C)c2ccc3cccnc3c2O)cc1OC` (stereo unspecified)?
mHTT-CaM PPI inh: 100*; Pf apPOL inh: 3
